Columns and labels:
Assay in all cases: DAPPL (digital affinity profiling via proximity ligation, sequencing); 10 mM Tris-HCl pH 7.5, 50 mM NaCl, 1 mM DTT, 4% glycerol, room temperature, 30 min; GST-TFs on glutathione beads, 16-mer random dsDNA library, 0.1% formaldehyde crosslink after washing; high values mean tight binding
FEV = target: T1, FEV (Homo sapiens, UniProt Q99581 1-238); conditions: protein: recombinant; tags: N-terminal GST; dsDNA, one strand shown
T1 sequence: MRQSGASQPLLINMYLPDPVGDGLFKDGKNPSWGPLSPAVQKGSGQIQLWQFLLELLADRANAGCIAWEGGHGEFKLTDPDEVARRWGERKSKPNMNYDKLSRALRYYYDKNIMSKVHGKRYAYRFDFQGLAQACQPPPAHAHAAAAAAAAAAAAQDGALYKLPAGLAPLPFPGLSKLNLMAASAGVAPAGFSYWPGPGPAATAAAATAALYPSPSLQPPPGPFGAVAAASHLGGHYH
Outline: (§1)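 The binding signal reported is, for every hexamer, its read frequency for a factor over its read frequency for the tag-only sample. Reads came from pools of yeast-expressed, GST-fused human transcription factors on glutathione beads, barcoded with DNA and mixed with that sample, which were incubated with 200 nmole of a random double-stranded 16-mer DNA library in Tris/NaCl/DTT/glycerol buffer at room temperature for 30 min. After washing, the pools were crosslinked with 0.1% formaldehyde, proximity-ligated with BsaI/T4 ligase for 1 h at 37 °C, PCR-amplified and sequenced on an Illumina NextSeq500.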

ETV5 = ETV5 (Homo sapiens, UniProt P41161 1-510); conditions: protein: recombinant; tags: N-terminal GST; dsDNA, one strand shown
ETV5, sequence (P41161 whole entry): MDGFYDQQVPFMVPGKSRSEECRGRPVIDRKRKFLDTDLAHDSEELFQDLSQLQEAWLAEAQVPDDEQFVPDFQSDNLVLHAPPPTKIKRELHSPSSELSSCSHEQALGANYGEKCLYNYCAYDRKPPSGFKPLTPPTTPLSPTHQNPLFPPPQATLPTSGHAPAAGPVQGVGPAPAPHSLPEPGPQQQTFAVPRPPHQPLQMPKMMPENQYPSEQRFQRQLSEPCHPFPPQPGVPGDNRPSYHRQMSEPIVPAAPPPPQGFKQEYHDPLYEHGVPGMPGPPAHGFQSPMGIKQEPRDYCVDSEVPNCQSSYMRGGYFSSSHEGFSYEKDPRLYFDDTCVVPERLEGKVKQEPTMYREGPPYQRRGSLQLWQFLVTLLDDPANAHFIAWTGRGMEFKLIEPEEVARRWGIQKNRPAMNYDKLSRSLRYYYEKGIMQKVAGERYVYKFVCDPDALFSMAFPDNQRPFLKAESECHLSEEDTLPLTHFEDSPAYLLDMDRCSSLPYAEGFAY
Outline: as §1

HSF1 = HSF1 (Homo sapiens, UniProt Q00613 1-529); conditions: protein: recombinant; tags: N-terminal GST; chain copies: 3; dsDNA, one strand shown
HSF1, sequence (Q00613 whole entry): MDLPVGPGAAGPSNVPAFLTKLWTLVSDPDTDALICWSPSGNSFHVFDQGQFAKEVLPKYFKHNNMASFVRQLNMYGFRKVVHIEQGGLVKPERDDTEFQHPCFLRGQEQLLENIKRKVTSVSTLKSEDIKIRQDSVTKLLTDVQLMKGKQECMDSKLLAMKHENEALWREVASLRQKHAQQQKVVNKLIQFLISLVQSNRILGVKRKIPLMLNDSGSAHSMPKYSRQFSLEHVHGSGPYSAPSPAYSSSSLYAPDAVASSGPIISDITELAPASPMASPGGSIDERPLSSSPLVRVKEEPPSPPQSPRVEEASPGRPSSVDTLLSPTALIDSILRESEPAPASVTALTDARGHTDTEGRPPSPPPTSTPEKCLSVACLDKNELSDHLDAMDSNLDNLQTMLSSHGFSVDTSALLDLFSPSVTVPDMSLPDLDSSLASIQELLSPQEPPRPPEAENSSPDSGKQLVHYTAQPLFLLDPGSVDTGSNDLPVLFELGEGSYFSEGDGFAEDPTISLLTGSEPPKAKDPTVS
Outline: as §1

SPIC = target: T2, SPIC (Homo sapiens, UniProt Q8N5J4 1-248); conditions: protein: recombinant; tags: N-terminal GST; dsDNA, one strand shown
T2 sequence: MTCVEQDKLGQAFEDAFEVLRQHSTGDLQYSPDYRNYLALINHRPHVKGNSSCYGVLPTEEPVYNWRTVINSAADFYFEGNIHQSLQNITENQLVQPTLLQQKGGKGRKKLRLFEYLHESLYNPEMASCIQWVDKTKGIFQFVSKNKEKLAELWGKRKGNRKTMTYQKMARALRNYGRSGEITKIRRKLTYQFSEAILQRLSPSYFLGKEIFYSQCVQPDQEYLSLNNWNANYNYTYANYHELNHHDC
Outline: as §1

ELF4 = ELF4 (Homo sapiens, UniProt Q99607 1-663); conditions: protein: recombinant; tags: N-terminal GST; dsDNA, one strand shown
ELF4, sequence (Q99607 whole entry): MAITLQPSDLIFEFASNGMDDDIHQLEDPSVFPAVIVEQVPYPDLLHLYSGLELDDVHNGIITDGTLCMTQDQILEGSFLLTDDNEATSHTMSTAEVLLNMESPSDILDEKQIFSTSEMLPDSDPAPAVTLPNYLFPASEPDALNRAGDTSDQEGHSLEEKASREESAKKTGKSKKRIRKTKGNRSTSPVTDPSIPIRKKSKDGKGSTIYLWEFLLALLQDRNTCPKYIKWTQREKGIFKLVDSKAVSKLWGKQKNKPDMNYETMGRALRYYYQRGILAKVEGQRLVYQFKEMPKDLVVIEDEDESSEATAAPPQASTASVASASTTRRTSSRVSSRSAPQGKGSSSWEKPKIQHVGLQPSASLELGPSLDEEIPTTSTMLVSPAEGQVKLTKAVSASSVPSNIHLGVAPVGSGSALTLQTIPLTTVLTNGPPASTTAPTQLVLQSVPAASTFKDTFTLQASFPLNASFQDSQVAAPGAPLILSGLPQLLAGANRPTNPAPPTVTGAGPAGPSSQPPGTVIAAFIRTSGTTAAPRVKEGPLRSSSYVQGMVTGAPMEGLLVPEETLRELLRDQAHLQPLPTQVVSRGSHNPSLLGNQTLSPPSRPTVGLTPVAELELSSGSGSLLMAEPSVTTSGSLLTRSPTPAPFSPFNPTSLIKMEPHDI
Outline: as §1

ELK4 = target: T3, ELK4 (Homo sapiens, UniProt P28324-2 1-405); conditions: protein: recombinant; tags: N-terminal GST; dsDNA, one strand shown
T3 sequence: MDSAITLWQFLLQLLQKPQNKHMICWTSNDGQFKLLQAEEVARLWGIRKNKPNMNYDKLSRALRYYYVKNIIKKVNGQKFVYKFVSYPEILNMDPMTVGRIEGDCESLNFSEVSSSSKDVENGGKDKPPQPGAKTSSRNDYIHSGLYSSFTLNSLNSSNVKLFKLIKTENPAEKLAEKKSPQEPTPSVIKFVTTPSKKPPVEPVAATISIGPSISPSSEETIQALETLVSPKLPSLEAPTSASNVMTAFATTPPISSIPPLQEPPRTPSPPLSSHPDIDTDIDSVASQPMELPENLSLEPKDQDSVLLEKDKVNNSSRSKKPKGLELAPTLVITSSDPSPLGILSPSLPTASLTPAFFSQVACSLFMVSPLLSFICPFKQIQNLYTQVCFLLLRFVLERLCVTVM
Outline: as §1

ELF3 = target: T4, ELF3 (Homo sapiens, UniProt P78545 1-371); conditions: protein: recombinant; tags: N-terminal GST; dsDNA, one strand shown
T4 sequence: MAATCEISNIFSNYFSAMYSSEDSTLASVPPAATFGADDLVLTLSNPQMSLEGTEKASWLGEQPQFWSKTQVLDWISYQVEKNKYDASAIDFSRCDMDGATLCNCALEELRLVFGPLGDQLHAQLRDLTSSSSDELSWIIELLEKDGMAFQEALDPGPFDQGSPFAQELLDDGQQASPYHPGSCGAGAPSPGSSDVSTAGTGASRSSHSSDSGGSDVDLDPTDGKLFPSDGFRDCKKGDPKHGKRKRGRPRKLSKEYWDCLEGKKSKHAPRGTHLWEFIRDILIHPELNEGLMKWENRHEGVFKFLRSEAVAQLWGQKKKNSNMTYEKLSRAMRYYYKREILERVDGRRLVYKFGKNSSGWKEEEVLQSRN
Outline: as §1

CRX = CRX (Homo sapiens, UniProt O43186 1-299); conditions: protein: recombinant; tags: N-terminal GST; dsDNA, one strand shown
CRX, sequence (O43186 whole entry): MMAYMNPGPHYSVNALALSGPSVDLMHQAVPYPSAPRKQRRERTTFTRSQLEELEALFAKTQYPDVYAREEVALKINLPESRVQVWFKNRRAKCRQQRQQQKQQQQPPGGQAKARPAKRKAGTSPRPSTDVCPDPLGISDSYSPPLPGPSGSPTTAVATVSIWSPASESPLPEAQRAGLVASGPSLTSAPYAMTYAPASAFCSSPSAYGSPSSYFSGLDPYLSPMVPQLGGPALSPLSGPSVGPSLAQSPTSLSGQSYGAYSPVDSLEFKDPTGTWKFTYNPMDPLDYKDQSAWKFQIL
Outline: as §1

ETV1 = ETV1 (Homo sapiens, UniProt P50549 1-477); conditions: protein: recombinant; tags: N-terminal GST; dsDNA, one strand shown
ETV1, sequence (P50549 whole entry): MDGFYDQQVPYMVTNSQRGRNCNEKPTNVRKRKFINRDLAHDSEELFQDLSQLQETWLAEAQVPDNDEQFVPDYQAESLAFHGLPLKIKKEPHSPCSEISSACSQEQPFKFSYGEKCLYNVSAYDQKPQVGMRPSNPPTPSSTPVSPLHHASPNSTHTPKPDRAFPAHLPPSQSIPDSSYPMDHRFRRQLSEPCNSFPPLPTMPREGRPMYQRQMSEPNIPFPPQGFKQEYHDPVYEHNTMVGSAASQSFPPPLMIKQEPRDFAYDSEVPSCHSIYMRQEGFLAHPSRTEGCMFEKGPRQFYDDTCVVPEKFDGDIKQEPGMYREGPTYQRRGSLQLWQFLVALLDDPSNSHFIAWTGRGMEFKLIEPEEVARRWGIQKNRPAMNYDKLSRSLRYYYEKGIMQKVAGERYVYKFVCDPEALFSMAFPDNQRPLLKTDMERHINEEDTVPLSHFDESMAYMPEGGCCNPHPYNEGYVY
Outline: as §1

ETV3L = target: T5, ETV3L (Homo sapiens, UniProt Q6ZN32 1-361); conditions: protein: recombinant; tags: N-terminal GST; dsDNA, one strand shown
T5 sequence: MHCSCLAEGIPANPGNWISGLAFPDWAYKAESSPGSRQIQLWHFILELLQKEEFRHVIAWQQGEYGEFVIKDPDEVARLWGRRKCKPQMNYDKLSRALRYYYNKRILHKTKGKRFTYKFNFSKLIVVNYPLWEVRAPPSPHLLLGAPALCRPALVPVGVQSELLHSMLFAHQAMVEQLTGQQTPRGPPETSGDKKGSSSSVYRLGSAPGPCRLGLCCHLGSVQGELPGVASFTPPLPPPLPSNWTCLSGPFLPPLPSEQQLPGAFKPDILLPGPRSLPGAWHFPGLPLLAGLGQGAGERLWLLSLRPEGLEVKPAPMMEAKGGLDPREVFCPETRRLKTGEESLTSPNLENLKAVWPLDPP
Outline: as §1

ETS2 = target: T6, ETS2 (Homo sapiens, UniProt P15036 1-469); conditions: protein: recombinant; tags: N-terminal GST; dsDNA, one strand shown
T6 sequence: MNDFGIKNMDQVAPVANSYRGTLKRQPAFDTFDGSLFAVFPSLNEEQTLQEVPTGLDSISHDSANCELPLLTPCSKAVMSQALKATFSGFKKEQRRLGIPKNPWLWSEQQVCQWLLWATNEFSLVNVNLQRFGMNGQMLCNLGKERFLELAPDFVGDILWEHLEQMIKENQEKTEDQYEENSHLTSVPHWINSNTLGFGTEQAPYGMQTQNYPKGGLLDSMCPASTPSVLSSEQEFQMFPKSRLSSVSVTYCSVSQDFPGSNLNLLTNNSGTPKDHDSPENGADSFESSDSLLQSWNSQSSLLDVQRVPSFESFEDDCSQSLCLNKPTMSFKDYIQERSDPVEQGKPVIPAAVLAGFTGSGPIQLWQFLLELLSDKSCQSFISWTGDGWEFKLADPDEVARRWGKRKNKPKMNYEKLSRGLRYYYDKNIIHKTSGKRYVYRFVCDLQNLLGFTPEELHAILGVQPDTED
Outline: as §1

SPDEF = target: T7, SPDEF (Homo sapiens, UniProt O95238 1-335); conditions: protein: recombinant; tags: N-terminal GST; dsDNA, one strand shown
T7 sequence: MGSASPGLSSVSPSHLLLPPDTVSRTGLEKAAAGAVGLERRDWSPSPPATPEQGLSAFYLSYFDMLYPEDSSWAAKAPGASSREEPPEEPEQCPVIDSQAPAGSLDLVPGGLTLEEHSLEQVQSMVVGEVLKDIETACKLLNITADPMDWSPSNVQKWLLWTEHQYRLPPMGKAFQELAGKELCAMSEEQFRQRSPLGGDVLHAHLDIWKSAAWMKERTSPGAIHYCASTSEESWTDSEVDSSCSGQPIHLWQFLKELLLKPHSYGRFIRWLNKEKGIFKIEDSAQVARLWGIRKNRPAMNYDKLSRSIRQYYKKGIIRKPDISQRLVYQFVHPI
Outline: as §1

ETV7 = target: T8, ETV7 (Homo sapiens, UniProt Q9Y603 1-341); conditions: protein: recombinant; tags: N-terminal GST; dsDNA, one strand shown
T8 sequence: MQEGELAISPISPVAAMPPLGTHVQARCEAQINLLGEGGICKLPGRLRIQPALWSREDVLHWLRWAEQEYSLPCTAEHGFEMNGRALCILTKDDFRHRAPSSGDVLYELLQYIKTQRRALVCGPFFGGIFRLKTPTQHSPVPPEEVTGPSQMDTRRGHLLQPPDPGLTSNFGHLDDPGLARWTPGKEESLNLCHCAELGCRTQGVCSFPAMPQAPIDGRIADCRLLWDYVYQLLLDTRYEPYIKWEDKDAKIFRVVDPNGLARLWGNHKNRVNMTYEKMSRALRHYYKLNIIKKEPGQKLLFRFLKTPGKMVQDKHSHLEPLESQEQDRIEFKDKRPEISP
Outline: as §1

ELF5 = target: T9, ELF5 (Homo sapiens, UniProt Q9UKW6-2 1-255); conditions: protein: recombinant; tags: N-terminal GST; dsDNA, one strand shown
T9 sequence: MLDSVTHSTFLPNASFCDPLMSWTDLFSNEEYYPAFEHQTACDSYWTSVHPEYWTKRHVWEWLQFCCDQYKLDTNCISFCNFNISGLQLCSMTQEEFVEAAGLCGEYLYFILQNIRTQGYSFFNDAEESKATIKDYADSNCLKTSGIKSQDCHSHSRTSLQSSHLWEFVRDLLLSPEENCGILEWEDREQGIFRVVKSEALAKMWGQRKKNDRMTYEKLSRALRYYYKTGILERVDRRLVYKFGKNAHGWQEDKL
Outline: as §1

ETV3 = target: T10, ETV3 (Homo sapiens, UniProt P41162-2 1-143); conditions: protein: recombinant; tags: N-terminal GST; dsDNA, one strand shown
T10 sequence: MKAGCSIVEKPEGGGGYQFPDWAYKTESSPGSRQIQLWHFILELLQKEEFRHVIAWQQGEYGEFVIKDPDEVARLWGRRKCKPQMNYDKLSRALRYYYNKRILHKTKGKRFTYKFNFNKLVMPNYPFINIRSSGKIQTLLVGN
Outline: as §1

ETV6 = ETV6 (Homo sapiens, UniProt P41212 1-452); conditions: protein: recombinant; tags: N-terminal GST; dsDNA, one strand shown
ETV6, sequence (P41212 whole entry): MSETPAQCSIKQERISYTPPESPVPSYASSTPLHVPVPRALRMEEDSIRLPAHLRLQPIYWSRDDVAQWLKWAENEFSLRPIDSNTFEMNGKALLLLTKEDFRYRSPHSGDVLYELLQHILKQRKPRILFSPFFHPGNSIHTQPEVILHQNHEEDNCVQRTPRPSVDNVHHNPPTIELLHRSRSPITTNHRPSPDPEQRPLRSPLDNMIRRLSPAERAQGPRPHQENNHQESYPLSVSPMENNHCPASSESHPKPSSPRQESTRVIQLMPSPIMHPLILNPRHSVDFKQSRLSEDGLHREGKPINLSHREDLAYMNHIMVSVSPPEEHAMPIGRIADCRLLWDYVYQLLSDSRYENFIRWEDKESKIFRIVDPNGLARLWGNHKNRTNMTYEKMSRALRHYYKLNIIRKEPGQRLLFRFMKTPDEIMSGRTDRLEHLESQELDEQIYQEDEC
Outline: as §1

ERF = target: T11, ERF (Homo sapiens, UniProt P50548 1-548); conditions: protein: recombinant; tags: N-terminal GST; dsDNA, one strand shown
T11 sequence: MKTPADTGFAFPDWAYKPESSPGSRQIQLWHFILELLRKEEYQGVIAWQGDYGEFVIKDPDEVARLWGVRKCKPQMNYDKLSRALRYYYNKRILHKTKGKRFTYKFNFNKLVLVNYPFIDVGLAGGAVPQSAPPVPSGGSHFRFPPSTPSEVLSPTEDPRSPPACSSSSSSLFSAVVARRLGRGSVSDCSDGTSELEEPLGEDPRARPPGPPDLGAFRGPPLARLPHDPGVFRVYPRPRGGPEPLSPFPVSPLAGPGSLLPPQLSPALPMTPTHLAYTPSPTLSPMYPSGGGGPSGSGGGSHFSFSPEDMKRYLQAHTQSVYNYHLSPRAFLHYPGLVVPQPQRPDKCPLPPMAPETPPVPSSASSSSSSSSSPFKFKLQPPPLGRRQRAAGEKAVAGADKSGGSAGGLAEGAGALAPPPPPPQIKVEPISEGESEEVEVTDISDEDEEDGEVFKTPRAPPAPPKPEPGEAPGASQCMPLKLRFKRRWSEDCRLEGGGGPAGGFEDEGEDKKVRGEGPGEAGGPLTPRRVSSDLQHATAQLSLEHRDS
Outline: as §1

Row | Sequence | binding signal (FEV) | binding signal (ETV5) | binding signal (HSF1) | binding signal (SPIC) | binding signal (ELF4) | binding signal (ELK4) | binding signal (ELF3) | binding signal (CRX) | binding signal (ETV1) | binding signal (ETV3L) | binding signal (ETS2) | binding signal (SPDEF) | binding signal (ETV7) | binding signal (ELF5) | binding signal (ETV3) | binding signal (ETV6) | binding signal (ERF)
1 | AACGTT | 1.08 fold enrichment (6-mer frequency, TF over GST control) | 1.07 fold enrichment (6-mer frequency, TF over GST control) | 1.32 fold enrichment (6-mer frequency, TF over GST control) | 1.23 fold enrichment (6-mer frequency, TF over GST control) | 1.14 fold enrichment (6-mer frequency, TF over GST control) | 1.02 fold enrichment (6-mer frequency, TF over GST control) | 1.05 fold enrichment (6-mer frequency, TF over GST control) | 1.02 fold enrichment (6-mer frequency, TF over GST control) | 1.1 fold enrichment (6-mer frequency, TF over GST control) | 1.11 fold enrichment (6-mer frequency, TF over GST control) | 1.17 fold enrichment (6-mer frequency, TF over GST control) | 1.12 fold enrichment (6-mer frequency, TF over GST control) | 1.1 fold enrichment (6-mer frequency, TF over GST control) | 1.16 fold enrichment (6-mer frequency, TF over GST control) | 1.11 fold enrichment (6-mer frequency, TF over GST control) | 1.19 fold enrichment (6-mer frequency, TF over GST control) | 
2 | TAGCGA |  | 1.08 fold enrichment (6-mer frequency, TF over GST control) | 1.22 fold enrichment (6-mer frequency, TF over GST control) | 1.08 fold enrichment (6-mer frequency, TF over GST control) | 1.04 fold enrichment (6-mer frequency, TF over GST control) | 1.05 fold enrichment (6-mer frequency, TF over GST control) | 1.2 fold enrichment (6-mer frequency, TF over GST control) | 1.24 fold enrichment (6-mer frequency, TF over GST control) | 1.07 fold enrichment (6-mer frequency, TF over GST control) | 1.02 fold enrichment (6-mer frequency, TF over GST control) | 1.01 fold enrichment (6-mer frequency, TF over GST control) | 1.02 fold enrichment (6-mer frequency, TF over GST control) |  |  |  | 1 fold enrichment (6-mer frequency, TF over GST control) | 1.19 fold enrichment (6-mer frequency, TF over GST control)
3 | CGATCA | 1.04 fold enrichment (6-mer frequency, TF over GST control) | 1.03 fold enrichment (6-mer frequency, TF over GST control) | 1.22 fold enrichment (6-mer frequency, TF over GST control) | 1.06 fold enrichment (6-mer frequency, TF over GST control) | 1.06 fold enrichment (6-mer frequency, TF over GST control) | 1.07 fold enrichment (6-mer frequency, TF over GST control) | 1.07 fold enrichment (6-mer frequency, TF over GST control) | 1.16 fold enrichment (6-mer frequency, TF over GST control) | 1.04 fold enrichment (6-mer frequency, TF over GST control) | 1.1 fold enrichment (6-mer frequency, TF over GST control) | 1.19 fold enrichment (6-mer frequency, TF over GST control) |  | 1.08 fold enrichment (6-mer frequency, TF over GST control) |  | 1.1 fold enrichment (6-mer frequency, TF over GST control) | 1.05 fold enrichment (6-mer frequency, TF over GST control) | 1.09 fold enrichment (6-mer frequency, TF over GST control)

— publication PMC7862700, “An all-to-all approach to the identification of sequence-specific readers for epigenetic DNA modifications on cytosine”
